Inconclusive results are not listed. Calls of active or inactive are those of the source. Calls follow the shape of the dose curve; as a rule, active = well fitted curve in the direction sought with a large enough effect; inconclusive = small, poorly fitted or top-dose-only effect, or another doubt; inactive = no such curve, though single readings can be large; an effect the other way counts as inactive or inconclusive.
Tests used:
[1] = P-glycoprotein substrates identified in KB-8-5-11 adenocarcinoma cell line, qHTS therapeutic library screen (AID 1346987); also: nearly all actives have a fitted effect of over 65% in size; also: potency is read from the fitted curve at half-maximal effect
Summary of the method: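 P-gp-mediated resistance screen: KB-8-5-11 cells treated 72 h with compounds in dose-response. CellTiter-Glo viability.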

[2] = NS1 protein of Zika virus - qHTS assay to identify small molecule inhibitors in human HEK 293 cells (AID 1347053); also: series mostly up to about 46 µM; nearly all actives have a fitted effect of over 55% in size
Summary of the method: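 HEK 293 cells pretreated with compound for 1 h, then infected with ZIKV MR766 (MOI 0.5) for 24 h at 37 C. NS1 detected by TR-FRET with two anti-NS1 antibodies; normalized to uninfected (0%) and infected (100%) wells.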

[3] = qHTS of pediatric cancer cell lines to identify multiple opportunities for drug repurposing: Primary screen for TC32 cells (AID 1347089); also: nearly all actives have a fitted effect of over 60% in size
Summary of the method: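 A viability screen of TC32 cells was run over 48 h, with primary MIPE doses spanning 0.78 nM–46 µM and NPC doses 0.59 nM–46 µM. ATP luminescence (CellTiter-Glo) served as the read-out.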

[4] = qHTS of pediatric cancer cell lines to identify multiple opportunities for drug repurposing: Primary screen for DAOY cells (AID 1347090); also: series mostly up to about 46 µM; nearly all actives have a fitted effect of over 55% in size
Summary of the method: (§1)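 Eight- or eleven-point concentration series, 48 h treatment at 37 degrees C in growth media; readout CellTiter-Glo luminescence. Potency and efficacy were taken from the concentration-response curves.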

[5] = qHTS of pediatric cancer cell lines to identify multiple opportunities for drug repurposing: Primary screen for SJ-GBM2 cells (AID 1347091)
Summary of the method: as §1

[6] = qHTS of pediatric cancer cell lines to identify multiple opportunities for drug repurposing: Primary screen for NB-EBc1 cells (AID 1347095)
Summary of the method: (§2)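 Primary screen of approved and investigational compounds on cells in growth media at 37 degrees C, 5% CO2. MIPE set at 11-point and NPC set at 8-point dilutions; viability scored by ATP-based luminescence at 48 hours.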

[7] = qHTS of pediatric cancer cell lines to identify multiple opportunities for drug repurposing: Primary screen for U-2 OS cells (AID 1347096); also: nearly all actives have a fitted effect of over 50% in size
Summary of the method: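 Cells (500-1,000/well) in growth media were settled 5 h at 37 degrees C, then given compounds for 48 h. Viability was read as CellTiter-Glo luminescence. Primary runs used MIPE at 11 points (0.78 nM-46 µM) and NPC at 8 points (0.59 nM-46 µM); follow-ups used 11 points.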

[8] = qHTS of pediatric cancer cell lines to identify multiple opportunities for drug repurposing: Primary screen for SK-N-SH cells (AID 1347098);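 also: DMSO served as neutral control and bortezomib at 2.3 µM as positive control; nearly all actives have a fitted effect of over 65% in size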
Summary of the method: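 Cells (500-1,000/well) rested 5 h, then received compounds for 48 h; metabolically active cells were measured by CellTiter-Glo luminescence. Final concentrations spanned up to 46 µM (MIPE, 11-point) or 0.59 nM-46 µM (NPC, 8-point) in primary screens, 11-point in follow-ups.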

[9] = qHTS of pediatric cancer cell lines to identify multiple opportunities for drug repurposing: Primary screen for BT-37 cells (AID 1347094); also: series mostly up to about 57 µM
Summary of the method: as §2

[10] = qHTS of pediatric cancer cell lines to identify multiple opportunities for drug repurposing: Primary screen for SK-N-MC cells (AID 1347093); also: series mostly up to about 46 µM
Summary of the method: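 Metabolically active cells were quantified by ATP-dependent luminescence (CellTiter-Glo, 15 min at room temperature) following 48 h treatment. Cells had been plated at 500-1,000 per well and settled for 5 h beforehand.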

[11] = qHTS of pediatric cancer cell lines to identify multiple opportunities for drug repurposing: Primary screen for Saos-2 cells (AID 1347097); also: nearly all actives have a fitted effect of over 40% in size
Summary of the method: as §2

Measured: Potency

C[C@H]1[C@H]2CC[C@H]3[C@@H]4CC=C5C[C@@H](N(C)C)CC[C@]5(C)[C@H]4CC[C@]23CN1C
not listed: [9] | [10] | [11]
inactive: all other assays above

C#C[C@]1(O)CC[C@H]2[C@@H]3CCC4=CC(=O)CC[C@@H]4[C@H]3CC[C@@]21CC
active: [1] 8.2 µM
not listed: [10] | [11]
inactive: all other assays above

Cc1nc(-c2ccc(Cl)cc2)oc1COC(C)(C)C(=O)O
not listed: [8]
inactive: all other assays above

COc1cc(C)nc(-n2nc(C)cc2OC)n1
not listed: [11]
inactive: all other assays above

CCOc1ccc(NC(C)=O)cc1
not listed: [10]
inactive: all other assays above

C[N+]1(CC2COC(c3ccccc3)(C3CCCCC3)O2)CCCCC1 (stereo not given)
not listed: [9] | [10]
inactive: all other assays above

CCOC(=O)Nc1ccc2c(c1)N(C(=O)CCN1CCOCC1)c1ccccc1S2
not listed: [8] | [10] | [11]
inactive: all other assays above

C[C@@H](O)[C@H]1C(=O)N2C(C(=O)O)=C([C@H]3CCCO3)S[C@H]12
inactive: all assays above

CC(C)[N+](C)(C)CC(O)COc1cccc2ccccc12 (stereo not given)
not listed: [10]
inactive: all other assays above

NC(=O)c1ccccc1O
not listed: [11]
inactive: all other assays above

C/C=C/C=N/NC(=O)c1ccncc1
not listed: [10]
inactive: all other assays above

Reference: PubChem BioAssay (NCATS)
